Molecules are shown by their SMILES. Results filed as inconclusive are left out. Active and inactive are the calls of the source. Rule for the calls: active = hit-call score of the fitted dose curve at least 0.9, where 1 is the maximum; inconclusive = response in the unintended direction; inactive = score below 0.9.

Sequence of human Peroxisome Proliferator-activated Receptor alpha (PPARa), PPARA (gene 5465) (Q07869 whole entry, looked up): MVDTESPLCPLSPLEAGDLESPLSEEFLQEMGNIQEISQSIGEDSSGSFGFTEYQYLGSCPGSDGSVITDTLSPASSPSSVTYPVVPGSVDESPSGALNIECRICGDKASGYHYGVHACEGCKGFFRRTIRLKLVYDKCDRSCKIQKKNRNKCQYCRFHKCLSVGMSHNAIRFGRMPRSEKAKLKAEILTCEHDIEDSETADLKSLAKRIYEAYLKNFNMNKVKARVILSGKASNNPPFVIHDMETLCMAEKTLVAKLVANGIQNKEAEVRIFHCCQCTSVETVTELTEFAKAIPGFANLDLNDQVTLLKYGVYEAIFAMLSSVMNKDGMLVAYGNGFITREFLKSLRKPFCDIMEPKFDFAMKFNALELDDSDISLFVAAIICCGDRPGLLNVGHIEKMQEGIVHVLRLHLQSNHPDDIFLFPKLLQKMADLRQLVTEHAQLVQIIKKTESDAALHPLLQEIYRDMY

The test addresses human Peroxisome Proliferator-activated Receptor alpha (PPARa), PPARA (gene 5465) (UniProt Q07869). The test can be described thus: ATG_PPARa_TRANS: Attagene TRANS-FACTORIAL HepG2 Assay for human Peroxisome Proliferator-activated Receptor alpha (PPARa) (AID 2283001).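 For AC50: potency for gain of reporter signal over DMSO so agonist or activator.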 On the procedure: ATG_TRANS is a cell-based, multiplexed-readout assay that uses HepG2, a human liver cell line, with measurements taken at 24 hours after chemical dosing in a 24-well plate.ATG_PPARa_TRANS is one of 30 assay component(s) measured or calculated from the ATG_TRANS assay. It is designed to make measurements of mRNA induction, a form of inducible reporter, as detected with fluorescence intensity signals by Reverse transcription polymerase chain reaction (RT-PCR) and Capillary electrophoresis technology.Data from the assay component ATG_PPARa_TRANS was analyzed into 1 assay endpoint. This assay endpoint, ATG_PPARa_TRANS, was analyzed in the positive analysis fitting direction relative to DMSO as the negative control and baseline of activity. Using a type of inducible reporter, measures of mRNA for gain-of-signal activity can be used to understand the reporter gene at the transcription factor-level as they relate to the gene PPARA. Furthermore, this assay endpoint can be referred to as a primary readout, because this assay has produced multiple assay endpoints where this one serves a reporter gene function. To generalize the intended target to other relatable targets, this assay endpoint is annotated to the nuclear receptor intended target family, where the subfamily is non-steroidal.
Human liver HepG2 cells are transiently transfected with multiple reporter transcription units (MRTUs) in 6-well plates using FuGene 6 reagent (Roche; 3 ml FuGene/1 mg DNA). The MRTU constructs are regulated by a cis-regulating element (promoter). […] A major difference between the CIS and TRANS system is that in CIS activities of endogenous TFs are measured, whereas the TRANS assay evaluates changes in activities of exogenous, chimeric NR-Gal4 proteins. […] At the end of 24 hour incubation, total RNA was isolated using TriZol reagent (Invitrogen). The isolated RNA is then reverse-transcribed using oligo(dT) primer and Mo-MLV reverse transcriptase (Invitrogen) with DNAse I (Ambion) treatment for 30 min. The one-tenth of the produced cDNA was amplified by PCR using Taq DNA polymerase (Invitrogen) and two reporter sequence-specific primers. The PCR products were fluorescently labeled by primer extension with 6-arboxyfluorescein (6-FAM) 5'-labeled reporter sequence-specific primer (2 min at 95 C, 20 s at 68 C and 10 min at 72 C) and these products were digested with 5U of HpaI (New England Biolabs) for 2h at 37 C. The fragments were purified using Qiaquick PCR columns (Qiagen), analyzed on an ABI 3130xL genetic analyzer (Applied Biosystems) with peak positions identified by using a set of X-rhodamine (ROX)-labeled MapMarker1000 molecular weight standards (BioVentures). The raw capillary electrophoresis data was processed using Attagraph software (Attagene).
On to `CC(C)CCCCCCCCCCCCCCC(=O)O`, for which the outcome was inactive. For the compound `Nc1ccc(N)c2c1C(=O)c1ccccc1C2=O`, the call was inactive. The same measure, in the same setting: in the case of `COc1ccccc1N=Nc1c(S(=O)(=O)O)cc2cc(S(=O)(=O)O)cc(NC(C)=O)c2c1O` it was “inactive”.

Consider `Nc1ccc(NCCO)c([N+](=O)[O-])c1`, for which the call was inactive. Same read-out and setting: in the case of `CCCCCCCCCCCCN1CCCCCC1=O` it was “inactive”.

For the compound `Nc1c(Cl)cc(Cl)cc1[N+](=O)[O-]`, the call was inactive.

Regarding `C[C@H]1O[C@@H](O[C@H]2[C@@H](O)C[C@H](O[C@H]3[C@@H](O)C[C@H](O[C@H]4CC[C@@]5(C)[C@H](CC[C@@H]6[C@@H]5C[C@@H](O)[C@]5(C)[C@@H](C7=CC(=O)OC7)CC[C@]65O)C4)O[C@@H]3C)O[C@@H]2C)C[C@H](O)[C@@H]1O`, the call was inactive.

As for `COC(=O)C=C(C)CCC=C(C)C`, the call was inactive. Same read-out and setting: the entry for `CCCCCC(=O)CC` is “inactive”. On the same count and under the same terms, the entry for `CCOc1ccc(NC(=O)CC(C)=O)cc1` is “inactive”.

Turning to `CC(C)(C)CC(C)(C)c1ccc(OCCOCC[N+](C)(C)Cc2ccccc2)cc1`, the AC50 (as a rule, the concentration giving half of the maximal activity seen) was 14.4 µM (active). Take `CC(=O)O[C@@H]1C[C@@H]2CC[C@@]1(C)C2(C)C`: the compound was called inactive.

Regarding `CCN(CCC#N)c1ccc(N=Nc2ccc([N+](=O)[O-])cc2)cc1`, the compound was classed as inactive. The same measure, in the same setting: in the case of `N#Cc1cscn1` it was “inactive”; in that of `OCC(O)c1ccccc1` (stereo not given), “inactive”.

Take `O=C1c2ccccc2C(=O)c2c(O)ccc(O)c21`: the call was inactive. On the same count and under the same terms, the entry for `CCCCCCCCc1ccc(S(=O)(=O)O)cc1` is “inactive”; for `CCCCN(CCCC)C(=O)N(CCCC)CCCC` it is “inactive”; for `[O-]n1ccccc1=S.[O-]n1ccccc1=S.[Zn+2]` it is “inactive”. On the same count and under the same terms, in the case of `C=C(C#N)C(=O)OCC` it was “inactive”; in that of `Cc1ccc(S(N)(=O)=O)cc1`, “inactive”.

On to `Cc1ncc([N+](=O)[O-])n1CCO`, for which the result was inactive. Same read-out and setting: in the case of `O=C1OC(=O)c2c(Cl)c(Cl)c(Cl)c(Cl)c21` it was “inactive”. The same measure, in the same setting: in the case of `O=C1OC2(c3ccccc31)c1ccc(O)c(Br)c1Oc1c2ccc(O)c1Br` it was “inactive”; in that of `CCCCCCCC(=O)OCC(O)CO` (stereo not given), “inactive”. On the same count and under the same terms, in the case of `CC(C)NCC(O)COc1ccc(CC(N)=O)cc1` (stereo not given) it was “inactive”; in that of `COc1ccc(COC(C)=O)cc1`, “inactive”. For `CC(C)c1ccccc1O`, the outcome was inactive. The same measure, in the same setting: in the case of `COC(C)(C)CC(C)=O` it was “inactive”. `CCCCCCCCCCCCCCN(CCO)CCO`: the call was inactive. With `O=C1CCCC=CCCCCCCCCCC1`, the outcome was inactive. For `C#CC(C)(O)CC(C)C` (stereo not given), the call was inactive. For `c1ccc(CCc2ccccc2)cc1`, the outcome was inactive. On to `CCCC(=O)OC(C)(C)Cc1ccccc1`, for which the compound was called inactive. For the compound `CCCC(C)C(O)CC` (stereo not given), the outcome was inactive.

As for `CC(=O)CC(=O)Nc1ccc(C)cc1C`, the result was inactive. Regarding `CCOC(=O)COC(=O)c1cc(Oc2ccc(C(F)(F)F)cc2Cl)ccc1[N+](=O)[O-]`, the AC50 was 14.5 µM (active). For `CCCCCCCCCCCCS(=O)(=O)Cl`, the compound was called inactive. On the same count and under the same terms, the entry for `CCOC(=O)CC(C)O` (stereo not given) is “inactive”.

As for `C/C=C(\C)C(=O)OCCc1ccccc1`, the compound was called inactive.

These data come from PubChem BioAssay (EPA / NIEHS).
